# Assay results published in the supplement of paper PMC8728848.
# Shown is part of a subset that was picked to be rich in the strongest signals.
# How the values were obtained:
# Experiment in all cases: glycan array binding signal (z-score within array); higher = stronger binding
# Details in all cases: glycan notation: IUPAC condensed, linker removed
# Fuc(a1-2)Gal(b1-4)Glc = molecular target: Fuc(a1-2)Gal(b1-4)Glc
# Procedure, shortened: (§1)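 From the Consortium for Functional Glycomics database, 3228 arrays were curated, keeping only those whose protein sequence was available. Binding is given as a within-array Z-score averaged across arrays sharing a protein sequence and across linkers. Negative Z-scores can be read as non-binding.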
# [1] = molecular target: Fuc(a1-2)Gal(b1-4)GlcNAc(b1-3)Gal(b1-4)GlcNAc
# Procedure, shortened: as §1
# [2] = molecular target: Fuc(a1-2)Gal(b1-4)[Fuc(a1-3)]GlcNAc
# Procedure, shortened: as §1
# [3] = molecular target: Fuc(a1-2)[GalNAc(a1-3)]Gal(b1-4)[Fuc(a1-3)]GlcNAc
# Procedure, shortened: as §1
# [4] = molecular target: Fuc(a1-3)[Gal(b1-4)]GlcNAc(b1-4)Gal(b1-4)[Fuc(a1-3)]GlcNAc(b1-4)Gal(b1-4)[Fuc(a1-3)]GlcNAc
# Procedure, shortened: as §1
# Gal(a1-3)GalNAc = molecular target: Gal(a1-3)GalNAc
# Procedure, shortened: as §1
# [5] = molecular target: Gal(b1-3)GlcNAc(b1-3)Gal(b1-4)Glc
# Procedure, shortened: as §1
# [6] = molecular target: Gal(b1-3)GlcNAc(b1-3)Gal(b1-4)GlcNAc
# Procedure, shortened: as §1
# [7] = molecular target: Gal(b1-3)[Fuc(a1-4)]GlcNAc(b1-3)Gal(b1-4)[Fuc(a1-3)]GlcNAc
# Procedure, shortened: as §1
# [8] = molecular target: Gal(b1-3)[Neu5Ac(a2-6)]GalNAc
# Procedure, shortened: as §1
# [9] = molecular target: Gal(b1-3)[Neu5Ac(a2-6)]GlcNAc(b1-6)Gal(b1-4)Glc
# Procedure, shortened: as §1
# Gal(b1-4)GlcNAc = molecular target: Gal(b1-4)GlcNAc
# Procedure, shortened: as §1
# [10] = molecular target: Gal(b1-4)GlcNAc(b1-3)[Gal(b1-4)GlcNAc(b1-6)]GalNAc
# Procedure, shortened: as §1
# Gal3S(b1-3)GlcNAc = molecular target: Gal3S(b1-3)GlcNAc
# Procedure, shortened: as §1
# Gal3S6S(b1-4)GlcNAc = molecular target: Gal3S6S(b1-4)GlcNAc
# Procedure, shortened: as §1
# [11] = molecular target: GlcNAc(b1-3)Gal(b1-3)GalNAc
# Procedure, shortened: as §1
# [12] = molecular target: GlcNAc(b1-3)[GlcNAc(b1-6)]GlcNAc(b1-4)GlcNAc
# Procedure, shortened: as §1
# [13] = molecular target: Neu5Ac(a2-3)Gal(b1-3)GalNAc
# Procedure, shortened: as §1
# [14] = molecular target: Neu5Ac(a2-3)Gal(b1-3)GalNAc(b1-3)Gal(b1-4)GlcNAc
# Procedure, shortened: as §1
# [15] = molecular target: Neu5Ac(a2-3)Gal(b1-3)[Fuc(a1-4)]GlcNAc(b1-3)Gal(b1-4)[Fuc(a1-3)]GlcNAc
# Procedure, shortened: as §1
# [16] = molecular target: Neu5Ac(a2-3)Gal6S(b1-4)[Fuc(a1-3)]GlcNAc
# Procedure, shortened: as §1
# [17] = molecular target: Neu5Ac(a2-3)[GalNAc(b1-4)]Gal(b1-4)Glc
# Procedure, shortened: as §1
# Neu5Ac(a2-8)Neu5Ac = molecular target: Neu5Ac(a2-8)Neu5Ac
# Procedure, shortened: as §1
binder,measurement,setting,value
"CTMLA2 (Anopheles gambiae), Q7Q7F8 (protein) MNLMITILIAVITVVRGDLSVPKTVDDILQQNPCLCPCKPFEEKEYFIPISRTSDWFGAVAYCHSVGMELAEVLNEDEARAMGEVIAEEESDSDDEFYWIGANDLGVQGTYRWALAGRPVLYSQWAAGEPNHARGENGQQPAERCVAVAMDKYEWNDFQCTQQKPFICQQFRKH",glycan array binding signal (z-score),Fuc(a1-2)Gal(b1-4)Glc,0.14
same,glycan array binding signal (z-score),[1],-0.253
same,glycan array binding signal (z-score),[2],-0.269
same,glycan array binding signal (z-score),[3],0.192
same,glycan array binding signal (z-score),[4],-0.011
same,glycan array binding signal (z-score),Gal(a1-3)GalNAc,0.077
same,glycan array binding signal (z-score),[5],4.14
same,glycan array binding signal (z-score),[6],-0.58
same,glycan array binding signal (z-score),[7],-0.224
same,glycan array binding signal (z-score),[8],-0.277
same,glycan array binding signal (z-score),[9],-0.49
same,glycan array binding signal (z-score),Gal(b1-4)GlcNAc,-0.338
same,glycan array binding signal (z-score),[10],0.036
same,glycan array binding signal (z-score),Gal3S(b1-3)GlcNAc,1.6
same,glycan array binding signal (z-score),Gal3S6S(b1-4)GlcNAc,1.36
same,glycan array binding signal (z-score),[11],1.18
same,glycan array binding signal (z-score),[12],0.928
same,glycan array binding signal (z-score),[13],-0.51
same,glycan array binding signal (z-score),[14],0.102
same,glycan array binding signal (z-score),[15],-0.129
same,glycan array binding signal (z-score),[16],-0.274
same,glycan array binding signal (z-score),[17],-0.435
same,glycan array binding signal (z-score),Neu5Ac(a2-8)Neu5Ac,-0.246
